# In the supplement of paper PMC10037445:
# Whole data set: some 2,900 compounds, median “NF-kB SEAP reporter activity, fold change vs agonist alone” near 0.99, cut for the highest 2% near 2.6. The entries come from a sample that favours the highest values as a whole.
# What was measured:
# RAW-Dual [1] = assay: NF-kB SEAP reporter activity, fold change vs agonist alone; higher = enhanced NF-kB activity; details: cytotoxicity flag (confluency mask): not cytotoxic
# Summary of the method: (§1)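 Library stock was pin-tooled at 50 nL into 384-well plates of RAW-Dual macrophages (50,000 cells/well, DMEM), followed 1 h later by a PRR agonist, and the cells were kept at 37 °C, 5% CO2. Supernatant collected after 20 hours was read for IRF by QuantiLuc luminescence and for NF-κB by QuantiBlue absorbance at 620 nm. Reporter activity is fold change over agonist-alone wells, and a well counted as cytotoxic when its IncuCyte confluency was below 70% of agonist controls in both mask sets.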
# RAW-Dual [2] = assay: NF-kB SEAP reporter activity, fold change vs agonist alone; cytotoxicity flag (confluency mask): not cytotoxic; higher = enhanced NF-kB activity
# Summary of the method: as §1
# [3] = library stock concentration (final ~1000-fold dilution): 10 mM, agonist: Imiquimod (TLR7) […]
# [4] = library stock concentration (final ~1000-fold dilution): 10 mM, agonist: MPLA (TLR4) […]
# [5] = agonist: ODN 1826 (TLR9) 0.5 ug/mL
# [6] = agonist: Pam2CSK4 (TLR2/6) 0.1 ug/mL
# [7] = agonist: Pam3CSK4 (TLR2/1) 0.1 ug/mL
# [8] = library stock concentration (final ~1000-fold dilution): .1 mM, agonist: Imiquimod (TLR7) […]
# [9] = library stock concentration (final ~1000-fold dilution): .1 mM, agonist: MPLA (TLR4) […]
structure (smiles),measurement,setting,value
O=C(NCC(O)CN1CCc2ccccc2C1)c1ccnc(NC2CCC2)c1 (stereo not drawn),NF-kB SEAP reporter activity,RAW-Dual [1]; [3],0.885
same,NF-kB SEAP reporter activity,RAW-Dual [1]; [4],0.997
O=C(NCC(O)CN1CCc2ccccc2C1)c1ccnc(NC2CCC2)c1 (stereo not drawn) (library stock concentration (final ~1000-fold dilution): 10 mM),NF-kB SEAP reporter activity,RAW-Dual [2]; agonist: LPS (TLR4) 0.1 ug/mL,0.908
same,NF-kB SEAP reporter activity,RAW-Dual [2]; [5],0.581
same,NF-kB SEAP reporter activity,RAW-Dual [2]; [6],1.03
same,NF-kB SEAP reporter activity,RAW-Dual [2]; [7],0.884
CN(c1ncccc1CNc1nc(Nc2ccc3c(c2)CC(=O)N3)ncc1C(F)(F)F)S(C)(=O)=O.O=S(=O)(O)c1ccccc1,NF-kB SEAP reporter activity,RAW-Dual [1]; [3],1.02
same,NF-kB SEAP reporter activity,RAW-Dual [1]; [4],0.953
CN(c1ncccc1CNc1nc(Nc2ccc3c(c2)CC(=O)N3)ncc1C(F)(F)F)S(C)(=O)=O.O=S(=O)(O)c1ccccc1 (library stock concentration (final ~1000-fold dilution): 10 mM),NF-kB SEAP reporter activity,RAW-Dual [2]; agonist: LPS (TLR4) 0.1 ug/mL,0.207
same,NF-kB SEAP reporter activity,RAW-Dual [2]; [5],0.982
same,NF-kB SEAP reporter activity,RAW-Dual [2]; [6],0.147
same,NF-kB SEAP reporter activity,RAW-Dual [2]; [7],0.882
CC(C)(F)CC(NC(c1ccc(-c2ccc(S(C)(=O)=O)cc2)cc1)C(F)(F)F)C(=O)NC1(C#N)CC1 (stereo not drawn) (library stock concentration (final ~1000-fold dilution): 10 mM),NF-kB SEAP reporter activity,RAW-Dual [2]; agonist: LPS (TLR4) 0.1 ug/mL,0.968
same,NF-kB SEAP reporter activity,RAW-Dual [2]; [5],1.15
same,NF-kB SEAP reporter activity,RAW-Dual [2]; [6],0.937
same,NF-kB SEAP reporter activity,RAW-Dual [2]; [7],0.97
CC(C)(F)CC(NC(c1ccc(-c2ccc(S(C)(=O)=O)cc2)cc1)C(F)(F)F)C(=O)NC1(C#N)CC1 (stereo not drawn),NF-kB SEAP reporter activity,RAW-Dual [1]; [3],0.932
same,NF-kB SEAP reporter activity,RAW-Dual [1]; [4],1.02
Cc1cc(-c2ccnc3cc(O)ccc23)ccc1O,NF-kB SEAP reporter activity,RAW-Dual [1]; [8],1.38
same,NF-kB SEAP reporter activity,RAW-Dual [1]; [9],2.06
COc1ccc2c(-c3ccc(O)c(C)c3)ccnc2c1,NF-kB SEAP reporter activity,RAW-Dual [1]; [8],0.339
same,NF-kB SEAP reporter activity,RAW-Dual [1]; [9],1.1
COc1ccc2c(-c3ccc(O)c(C)c3)ccnc2c1 (library stock concentration (final ~1000-fold dilution): .1 mM),NF-kB SEAP reporter activity,RAW-Dual [2]; agonist: LPS (TLR4) 0.1 ug/mL,1.1
same,NF-kB SEAP reporter activity,RAW-Dual [2]; [5],1.07
same,NF-kB SEAP reporter activity,RAW-Dual [2]; [6],0.664
same,NF-kB SEAP reporter activity,RAW-Dual [2]; [7],0.85
Cc1cc(-c2ccnc3cc(O)ccc23)ccc1O (library stock concentration (final ~1000-fold dilution): .1 mM),NF-kB SEAP reporter activity,RAW-Dual [2]; agonist: LPS (TLR4) 0.1 ug/mL,3.3
same,NF-kB SEAP reporter activity,RAW-Dual [2]; [5],1.31
same,NF-kB SEAP reporter activity,RAW-Dual [2]; [6],1.32
same,NF-kB SEAP reporter activity,RAW-Dual [2]; [7],1.41
CC(NCc1ccc(OCc2cccc(F)c2)cc1)C(N)=O (stereo not drawn),NF-kB SEAP reporter activity,RAW-Dual [1]; [4],1.07
CC(NCc1ccc(OCc2cccc(F)c2)cc1)C(N)=O (stereo not drawn) (library stock concentration (final ~1000-fold dilution): 10 mM),NF-kB SEAP reporter activity,RAW-Dual [2]; agonist: LPS (TLR4) 0.1 ug/mL,1.32
same,NF-kB SEAP reporter activity,RAW-Dual [2]; [5],0.933
same,NF-kB SEAP reporter activity,RAW-Dual [2]; [6],1.16
same,NF-kB SEAP reporter activity,RAW-Dual [2]; [7],0.745
Nc1cc(C(F)(F)F)c(-c2nc(N3CCOCC3)nc(N3CCOCC3)n2)cn1,NF-kB SEAP reporter activity,RAW-Dual [1]; [3],0.783
same,NF-kB SEAP reporter activity,RAW-Dual [1]; [4],1.11
Nc1cc(C(F)(F)F)c(-c2cc(N3CCOCC3)nc(N3CCOCC3)n2)cn1,NF-kB SEAP reporter activity,RAW-Dual [1]; [3],1.71
same,NF-kB SEAP reporter activity,RAW-Dual [1]; [4],1.63
FC(F)c1nc2ccccc2n1-c1nc(N2CCOCC2)nc(N2CCOCC2)n1 (library stock concentration (final ~1000-fold dilution): 10 mM),NF-kB SEAP reporter activity,RAW-Dual [2]; agonist: LPS (TLR4) 0.1 ug/mL,2.13
same,NF-kB SEAP reporter activity,RAW-Dual [2]; [5],0.832
same,NF-kB SEAP reporter activity,RAW-Dual [2]; [6],0.936
same,NF-kB SEAP reporter activity,RAW-Dual [2]; [7],0.767
Nc1cc(C(F)(F)F)c(-c2cc(N3CCOCC3)nc(N3CCOCC3)n2)cn1 (library stock concentration (final ~1000-fold dilution): 10 mM),NF-kB SEAP reporter activity,RAW-Dual [2]; agonist: LPS (TLR4) 0.1 ug/mL,2.59
same,NF-kB SEAP reporter activity,RAW-Dual [2]; [5],2.07
same,NF-kB SEAP reporter activity,RAW-Dual [2]; [6],1.49
same,NF-kB SEAP reporter activity,RAW-Dual [2]; [7],0.904
FC(F)c1nc2ccccc2n1-c1nc(N2CCOCC2)nc(N2CCOCC2)n1,NF-kB SEAP reporter activity,RAW-Dual [1]; [3],1.77
same,NF-kB SEAP reporter activity,RAW-Dual [1]; [4],1.32
Nc1cc(C(F)(F)F)c(-c2nc(N3CCOCC3)nc(N3CCOCC3)n2)cn1 (library stock concentration (final ~1000-fold dilution): 10 mM),NF-kB SEAP reporter activity,RAW-Dual [2]; agonist: LPS (TLR4) 0.1 ug/mL,0.943
same,NF-kB SEAP reporter activity,RAW-Dual [2]; [5],0.711
same,NF-kB SEAP reporter activity,RAW-Dual [2]; [6],0.402
same,NF-kB SEAP reporter activity,RAW-Dual [2]; [7],0.503
